# Active and inactive are the calls of the source. Calls follow the shape of the dose curve; as a rule, active = well fitted activation curve with a large enough effect in the repeat runs; inconclusive = weak or mixed curves; inactive = flat fitted curve, though single readings scatter.
# Molecular target: KiSS-1 receptor (Homo sapiens) (UniProt Q969F8)
# Test: Human kisspeptin (KISS1R) small molecule agonists, calcium flux assay in KISS1R-HEK293 cells (AID 1920064)
# Conditions: KISS1R-HEK293, calcium flux fluorescence, agonist; series mostly up to 76.8 µM; activation: at the top concentration
# Excerpt: National Center for Advancing Translational Sciences [NCATS]
# Division of Preclinical Innovation [DPI]
# U.S. Environmental Protection Agency [EPA]
# National Institutes of Environmental Health Sciences [NIEHS]
# National Toxicology Program [NTP]
# U.S. Food and Drug Administration [FDA]
# Kisspeptin and its receptor KISS1R play key roles in mammalian reproduction due to their involvement in the onset of puberty and control of the hypothalamic-pituitary-gonadal axis such as regulates GnRH release from the hypothalamus. The kisspeptin/KISS1R system also plays a direct role in peripheral organs (including the ovary, testis, uterus, and placenta) and is implicated in reproductive diseases such as miscarriage and polycystic ovary syndrome (PCOS). Abnormal KISS1R activity is associated with abnormal puberty, infertility, endometriosis, and hormone-dependent tumors. The KISS1 receptor (KISS1R, also called GPR54), a G-protein-coupled receptor (GPCR), acts (through phospholipase C) to increase intracellular inositol trisphosphate and then release intracellular calcium stores. Cell-based KISS1R-HEK293 assay is using HEK293 cells that have been genetically engineered to express the human KISS1R, which activity can be measured by calcium signaling. A compound/drug can activate (agonist) KISS1R that can be monitored by levels of intracellular calcium.
# KISS1R-HEK293 cells developed by Codex Corp contain human KISS1R gene, which was stably integrated into HEK 293 cells. The compound activation can be detected by fluorescence intensity via calcium flux assay. This cell line has been used to screen the Tox21 10K compound library to identify agonists of KISS1R.
# KISS1R-Hek293 cells were dispensed at 1500 cells/4uL/well in 1536-well black wall/clear bottom plates using a multidrop dispenser. After the assay plates were incubated at a 37 C/5% CO2 incubator for 18 hours, 4 microL of Calcium Dye Solution was added to each well. The plates were incubated at 37 C for 1 hour. And then 23 nL of compounds dissolved in DMSO, positive controls, or DMSO only was transferred to the assay plate by a pin tool station. The fluorescence intensity in the plates was measured using FDSS 7000EX kinetic plate reader with a filter set of Ex/Em=480/540 for 3 min at 1 sec intervals. Each test compound was measured at 15 concentrations and in triplicates.
# % is scaled to controls: 0 for no effect and ±100 for the full control effect.
# KiSS-1 receptor (Homo sapiens), sequence (Q969F8 whole entry, looked up): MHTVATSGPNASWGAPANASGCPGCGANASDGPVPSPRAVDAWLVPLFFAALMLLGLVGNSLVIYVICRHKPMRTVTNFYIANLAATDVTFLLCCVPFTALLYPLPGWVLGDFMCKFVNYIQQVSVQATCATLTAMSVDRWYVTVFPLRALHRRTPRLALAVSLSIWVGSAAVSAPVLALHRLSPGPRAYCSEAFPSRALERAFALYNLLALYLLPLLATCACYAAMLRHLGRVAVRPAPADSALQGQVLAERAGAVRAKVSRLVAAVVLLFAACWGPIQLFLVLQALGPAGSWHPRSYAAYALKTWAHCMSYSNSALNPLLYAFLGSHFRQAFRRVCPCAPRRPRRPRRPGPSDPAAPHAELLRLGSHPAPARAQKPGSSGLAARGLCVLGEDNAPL
SMILES,activation,Potency
CCN(CC)CC(=O)Oc1ccc(NC(C)=O)cc1,-1.23% [at 35.3 µM] (inactive),–
CCCCCCCCCCCCCCCCBr,1.03% [at 15.8 µM] (inactive),–
C=C1C[C@]23C[C@@]1(O)CC[C@H]2[C@@]12C=C[C@H](O)[C@@](C)(C(=O)O1)[C@H]2[C@@H]3C(=O)O,–,inactive
CCCCCCCCS,-3.13% (inactive),–
C=C[C@H]1CN2CC[C@H]1C[C@@H]2[C@@H](O)c1ccnc2ccc(OC)cc12,–,inactive
O=C(O)CCS,-1.36% (inactive),–
CN(C)c1ccc(Cc2ccc(N(C)C)cc2)cc1,–,inactive
CC1CNCC(C)O1 (stereo not given),-0.346% (inactive),–
O=C(c1ccc2c(c1)C(=O)OC2=O)c1ccc2c(c1)C(=O)OC2=O,-0.994% (inactive),–
CC(CC=O)CC(C)(C)C (stereo not given),1.16% (inactive),–
C[C@@H]1CCN(C(=O)[C@H](CCCN=C(N)N)NS(=O)(=O)c2cccc3c2NC[C@H](C)C3)[C@@H](C(=O)O)C1,-1.21% [at 35.3 µM] (inactive),–
CC(C)OCCO,-1.67% (inactive),–
CN(C)CCCNCCC#N,0.908% (inactive),–
CCCC/C=C\CCCCCCCCCC=O,-0.297% (inactive),–
CC(=C(CCOC(=O)C(C)C)SSC(CCOC(=O)C(C)C)=C(C)N(C=O)Cc1cnc(C)nc1N)N(C=O)Cc1cnc(C)nc1N,-0.877% [at 35.3 µM] (inactive),–
CCN(Cc1cccc(S(=O)(=O)O)c1)c1ccccc1,-1.42% (inactive),–
C=CC(C)(O)CC/C=C(\C)CC (stereo not given),-0.804% (inactive),–
CCOC(=O)C(C)C(C)=O (stereo not given),-0.975% (inactive),–
NC(=O)c1ccccc1Cl,-2.11% (inactive),–
CN=C(NC#N)NCCSCc1nc[nH]c1C,–,inactive

SMILES,activation,Potency
CCc1ccc(C)nc1,0.281% (inactive),–
C=CCCC,-1.85% (inactive),–
CC(=O)[C@H]1CC[C@H]2[C@@H]3CCC4=CC(=O)CC[C@]4(C)[C@H]3CC[C@]12C,–,inactive
CC(C)=O,0.875% (inactive),–
CCc1cnc(C(=O)O)c(C(=O)O)c1,-1.74% (inactive),–
CCCCC(CC)COCC1CO1 (stereo not given),–,inactive
Cc1cc(C)c(N)c(Cl)c1,-2.85% (inactive),–
CCCCOC(=O)C(C)OC(=O)CCC (stereo not given),3.51% (inactive),–
O=C1CCCCC1,–,inactive
CNC1(C)C2CCC(C2)C1(C)C (stereo not given),-0.448% [at 35.3 µM] (inactive),–
Nc1nnnn1-c1ccccc1,-2.01% [at 35.3 µM] (inactive),–
COC(=O)c1sccc1S(N)(=O)=O,-0.447% (inactive),–
COc1cc(C(=O)N2CCCCCCC2)cc(OC)c1OC,-1.35% [at 35.3 µM] (inactive),–
CCOCCOCCOCC,1.99% (inactive),–
CC(=O)CC(C)(C)C1CCCCC1,0.0515% (inactive),–
O=C(O)CN(CCCN(CC(=O)O)CC(=O)O)CC(=O)O,-0.261% [at 15.8 µM] (inactive),–
c1ccsc1,-0.302% (inactive),–
CCO[Si](OCC)(OCC)c1ccccc1,-0.999% (inactive),–
CC(C)C1CCC(O)CC1 (stereo not given),1.77% (inactive),–
CC(C)(C)NC(=O)[C@@H]1CN(Cc2cccnc2)CCN1C[C@@H](O)C[C@@H](Cc1ccccc1)C(=O)N[C@H]1c2ccccc2C[C@H]1O,–,inactive
